Experimental data taken from the OligoGym collection.

Biological target: DDX49
Experiment: pooled miR-30 sensor sort-seq; sequence = guide strand
Details: shRNA
Note: reference of the scale not given here.

Sequence	sensor-assay potency score (higher = more potent)
TAGATGCTGGACTTGAACTTGG	-0.112
TCTTTCTGCTTCATCATGGAGT	-0.0519
TTGATCTCACACTCTCTTCGCA	-0.0453
TCGTACTGTGTCACCAGCGTGA	-0.48
TCTGTTGCGATCAGGATCCGGT	0.242
TTCTTCTTGATCTGCTCCTCGA	-0.688
TCATCCATCACCAGGAAGCGGA	-1.17
TGATCTCACACTCTCTTCGCAC	-1.01
TTTGATCTCACACTCTCTTCGC	-0.199
TTGTGGTTGATGACCACCTGTA	-0.316
TTGATGACCACCTGTACCGTAG	-0.168
TTGATCTGCTCCTCGATGGCGT	0.0961

Biological target: DEF6
Experiment: as above
Details: shRNA

Sequence	sensor-assay potency score (higher = more potent)
TCAACTGCTTCAGCTTCTCTTC	-0.841
TTGAAGAGGCACCAGAGGCGGA	-1.08
TTAGGGAGGAGTCACGGTGGGC	-1.27
